Screening data deposited in PubChem BioAssay by National Center for Advancing Translational Sciences (NCATS).
ATXN2 expr inh = ATXN2 expression inhibition | HEK-293 ATXN2-luciferase reporter, luminescence, 24 h | Potency, µM (series often up to 57 µM), for the others: at the highest dose activity change, negative = inhibition, hits mostly inhibitors | actives 0.72% (n = 360,000); also: % is scaled to controls: 0 for no effect and ±100 for the full control effect; nearly all actives have a fitted effect of over 55% in size
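ATXN2-luciferase reporter cells (luciferase flanked by upstream and downstream ATXN2 gene portions) were treated 24 h at 37 °C with compounds at up to 57 uM. SteadyGlo luminescence gave expression; GF-AFC fluorescence gave viability.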
HT1080 IDH1KD tx = HT-1080 IDH1 knockdown cell toxicity (counter line) | Potency, µM (series often up to 46.1 µM), for the others: at the top dose activity, negative = toxicity, hits mostly cytotoxic | AID 686971 | actives 2% (n = 360,000) | HT-1080 IDH1 knockdown viability, ATP luminescence, 48 h;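 also: 0% = DMSO wells and -100% = cell-free medium wells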
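Knockdown cells (IDH1KD HT-1080) received compounds 2 h after plating at 750 cells/well and were kept 48 h at 37 °C in 5% FBS RPMI. A CellTiter-Glo luminescence read gave % activity for curve fitting.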
KB-V1 cytotox = KB-V1 MDR subline cytotoxicity. KB-V1 MDR cells viability, CellTiter-Glo, 72 h. actives 3.4% (n = 400,000). Potency, µM (doses to about 46.1 µM), actives largely listed as cytotoxic; also: % is scaled to controls: 0 for no effect and ±100 for the full control effect; nearly all actives have a fitted effect of over 60% in size
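KB-V1, DMEM (no phenol red) + 10% FBS; cpd pin-transferred, titration series; 72 h, 37 degrees C; CellTiter-Glo, luminescence. Data normalized, curve-fit.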
HT1080-NT tox = kills 2HG-producing HT-1080-NT fibrosarcoma cells | HT-1080-NT fibrosarcoma viability, CellTiter-Glo ATP luminescence, 48 h | Potency, µM (doses to about 46.1 µM), inactives show at the highest dose activity, negative = less viability, hits mostly cytotoxic | actives 1.6% (n = 360,000) | AID 686970;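 also: NT is the 2HG producing partner of a matched IDH1 knockdown line; 0% = DMSO-treated cells and -100% = media-only wells without cells; nearly all actives have a fitted effect of over 55% in size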
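750 cells/well, RPMI + 5% FBS; 2 h settle, compound pin-transfer, 48 h at 37 degrees C. CellTiter-Glo 10 min RT, luminescence. Normalized to DMSO and media-only wells.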
S2 tox = reduces viability in counter-screen for ATXN expression inhibitors. S2 cells (HEK-293 line with an ATXN2-luciferase reporter) viability, CellTiter-Fluor protease fluorescence, 24 h. Potency, µM (highest dose often 56.7 µM), actives largely listed as cytotoxic. actives 0.49% (n = 400,000). AID 651635; also: nearly all actives have a fitted effect of over 40% in size
KB-3-1 cytotox = KB-3-1 parental cell cytotoxicity. Potency, µM (series often up to 46.1 µM), most hits filed as cytotoxic. KB-3-1 viability, CellTiter-Glo ATP luminescence, 72 h. actives 1.4% (n = 400,000); also: % is scaled to controls: 0 for no effect and ±100 for the full control effect; nearly all actives have a fitted effect of over 60% in size
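72 h, 37 °C compound treatment of KB-3-1 parental cells; CellTiter-Glo added, 10 min, luminescence read. Data corrected against DMSO-only plates and normalized before curve fitting.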
Active calls of the source: *; i = inactive; ? = inconclusive; nt = no result shown; ! = not active in a repeat; [ ] = dose if it differs, or a comment. Compounds with a hit are over-represented: about 6.2% of the library has one in this group of screens. Calls follow the shape of the dose curve; as a rule, active = well fitted curve in the direction sought with a large enough effect; inconclusive = small, poorly fitted or top-dose-only effect, or another doubt; inactive = no such curve, though single readings can be large; an effect the other way counts as inactive or inconclusive. Potency is read from the fitted curve at half-maximal effect.

SMILES	ATXN2 expr inh	HT1080 IDH1KD tx	KB-V1 cytotox	HT1080-NT tox	S2 tox	KB-3-1 cytotox
O=C(CNC(=O)c1ccccc1O)N/N=C/c1cc(Br)ccc1OC(=O)/C=C/c1ccco1	?	?	?	?	i	?
Cc1nc2scc(C)n2c(=O)c1S(=O)(=O)Nc1ccc(F)cc1	-2.3%	-7.6%	i	-14.0%	i	i
CN(Cc1cnn(Cc2ccccc2)c1)C(=O)c1cccc(S(=O)(=O)N2CCOCC2)c1	-11.1%	?	i	?	?	14.6µM*
N#C/C(=N\Nc1ccc(Cl)cc1)C(=O)c1ccccc1	?	?	i	2.59µM*	?	?
COCc1c(C(=O)NC2CCCCCC2)cnn1-c1nccc(-c2cc(C)sc2C)n1	nt	nt	nt	nt	i	nt
CC(=O)NC1=C(C#N)CCC1	nt	nt	i	nt	nt	?
COCCn1c(C)cc(C(=O)CSc2cc(C)c3ccccc3n2)c1C	20.3%	-29.0%	2.31µM*	-12.4%	i	i
COc1ccc(NC(=O)Cn2c(=O)n(CCC(=O)NCCc3ccc(OC)c(OC)c3)c(=O)c3ccccc32)cc1Cl	9.3%	nt	?	nt	i	i
CCc1ccc(Sc2cc(C(=O)NCCCN3CCC(C)CC3)c3ccccc3n2)cc1	?	nt	i	nt	i	i
CCn1nc(C)c(NS(=O)(=O)c2ccc(C)cc2)c1C	-8.2%	-3.8%	16.4µM*	-23.6%	i	?
COc1ccc(Oc2ncnc3c2oc2ccccc23)cc1	35.9%	nt	i	nt	i	i
Fc1ccc(C(c2nnnn2C2CCCC2)N2CCN(Cc3ccccc3)CC2)cc1 (stereo not given)	2.2%	11.2%	3.66µM*	0.8%	?	i
COc1ccccc1NC(=O)C(=O)/C=C(\O)c1ccccc1	19.5%	10.4%	18.4µM*	-5.6%	i	i
O=C(Nc1ccc(Oc2ccccc2)cc1)c1csc([C@@H]2C[C@H](O)[C@@H](CO)O2)n1	-15.9%	2.59µM*	i	?	i	i
COc1ccc(-c2cc(C(F)(F)F)n3nc(C(=O)Nc4sc5c(c4C(=O)OC(C)C)CCC(C)C5)cc3n2)cc1 (stereo not given)	-2.8%	nt	i	nt	i	i
O=C(CCSc1nnc(-c2ccco2)o1)Nc1ccc(F)cc1	nt	-2.4%	i	0.4%	i	i
Cn1c2ccccc2c(=O)c2c(=O)n(C3CCCCC3)c(-c3cccs3)nc21	?	-12.2%	11.6µM*	1.6%	i	?
COc1ccc(N2CCN(C(=O)c3ccc(CS(=O)c4cccc(C)c4)o3)CC2)cc1 (stereo not given)	-9.1%	?	i	?	i	?
Cc1ccccc1Oc1cc(-n2ncc(Cl)c(Cl)c2=O)ncn1	7.94µM*	7.31µM*	i	13µM*	7.94µM*	14.6µM*
O=C(O)c1ccccc1C(=O)NNc1ccc(F)cc1	38.3%	8.2µM*	i	?	i	i
CCCCCCN1C[C@@H](n2cc(C3CC3)nn2)[C@H](O)C[C@@H]1c1ccc(OC)cc1	?	-6.4%	?	-11.2%	20µM*	i
COC(=O)c1ccc(Nc2cc(C)nc3ccc(C)cc23)cc1	-33.1%	23.1µM*	?	20.6µM*	?	6.51µM*
O=C(NCC(c1ccco1)S(=O)(=O)c1ccc(Cl)cc1)c1ccccc1F (stereo not given)	12.1%	nt	i	nt	i	i
Cc1ccc2nc(Cl)c(/C=C/C(=O)c3ccco3)cc2c1	14.9%	-19.7%	i	?	i	?
Cc1nn(CC(=O)Nc2ccc3c(c2)nc(CCN2CCCCC2)n3C)c(=O)c2ccccc12	-2.3%	2.82µM*	i	?	i	i
SMILES	ATXN2 expr inh	HT1080 IDH1KD tx	KB-V1 cytotox	HT1080-NT tox	S2 tox	KB-3-1 cytotox
CN(Cc1ccccc1)S(=O)(=O)c1ccc(Cl)c(C(=O)N2CCC2)c1	-6.9%	-1.5%	16.4µM*	-2.9%	i	i
CN(CC(=O)Nc1cccc(F)c1)C(=O)c1ccc(C2SCCS2)cc1	-37.1%	-18.2%	18.4µM*	-4.8%	i	?
O=C(NCCSCc1ccccc1)C1CCN(S(=O)(=O)Cc2ccccc2)CC1	4.9%	nt	?	nt	i	i
CN(C)S(=O)(=O)c1cccc(NC(=O)COc2ccccc2C(=O)Nc2ccccc2)c1	nt	?	16.4µM*	-29.7%	?	?
C=CCNC(=S)N/N=C(\C)c1ccc(-n2ccnc2)cc1	?	0.7%	i	-6.5%	i	i
CCCC1NC(=O)c2cc3ccccc3cc2-n2c1nc1cc(F)ccc1c2=O (stereo not given)	-38.1%	?	i	-21.4%	?	i
O=C(O)C1CCC1	3.4%	nt	nt	nt	i	nt
CCOC(=O)c1sc(C)c2c1NC(C)(c1cccs1)NC2=O (stereo not given)	2.8%	?	5.17µM*	-27.8%	i	i
O=C(NCCc1ccc(F)cc1)c1cc([N+](=O)[O-])ccc1N1CCOCC1	-0.6%	-0.7%	?	4.1%	i	i
NNc1nc(-c2ccccc2)cc(-c2ccccc2)n1	?	?	i	-19.8%	?	?
COc1cc(NC(=O)c2csc(N)n2)cc(C(=O)Nc2cccc(C(F)(F)F)c2)c1	?	20.6µM*	7.31µM*!	16.4µM*	17.8µM*	5.8µM*
Cc1cccc(CN2CCN(CC(=O)NCCc3ccc(Cl)cc3)C2=O)c1	-14.3%	nt	i	nt	i	i
CCN(Cc1ccccc1)c1ccc(/C=N/NS(=O)(=O)c2cccc([N+](=O)[O-])c2)cc1	-23.8%	-2.1%	16.4µM*	-10.3%	i	i
Cc1ccc(C)c(N2CCN(C(=O)Cn3cnc4nc5c(cc4c3=O)CCCC5)CC2)c1	-34.1%	nt	i	nt	?	i
CC1CCN(S(=O)(=O)c2ccc3c(c2)oc(=O)n3CC(=O)NC(C)c2ccccc2)CC1 (stereo not given)	-36.0%	nt	i	nt	i	?
Cc1ccc(C)c(S(=O)(=O)c2cnc(SCC(=O)Nc3ccc(F)cc3F)[nH]c2=O)c1	-4.8%	nt	i	nt	i	i
Cc1c(N/N=C(\C#N)C(=O)c2ccc(Cl)cc2)c(=O)n(-c2ccccc2)n1C	7.94µM*	2.59µM*	i	?	?	3.26µM*
COc1cc(/C=C/c2nc3ccccc3c(=O)[nH]2)cc(OC)c1OC	22.3%	?	i	?	i	2.91µM*
CN(CC(=O)Nc1ccc(F)cc1)C(=O)COc1ccccc1Cc1ccccc1	-17.0%	-24.1%	18.4µM*	-7.8%	i	?
COc1cc(Nc2ccc(C)cc2)c([N+](=O)[O-])nc1[N+](=O)[O-]	0.6%	3.16µM*	5.8µM*	3.16µM*	?	?
CCCCN(CCCC)S(=O)(=O)c1ccc(NC(=O)c2c(-c3ccccc3)noc2C)cc1	6.3%	nt	?	nt	i	i
Cc1ccc(N(C(=O)CCl)C(C(=O)NC2CCCCC2)c2cccnc2)cc1C (stereo not given)	3.16µM*	1.64µM*	3.66µM*	1.64µM*	2.82µM*	3.66µM*
CCOc1ccc(CCNC(=O)c2c3c(nc4ccccc24)C(=O)N(C2CCCCC2)C3)cc1	nt	nt	i	nt	nt	i
